Results on 26 molecules are retold here after PubChem BioAssay (Tox21).

Each structure is given as a SMILES string. Unmarked numbers belong to inactive results. Results filed as inconclusive are left out. The source made the active and inactive calls. Calls follow the shape of the dose curve; as a rule, active = well fitted curve in the direction sought with a large enough effect in the repeat runs; inconclusive = weak or mixed curves; inactive = no such curve, though single readings can be large; an effect the other way counts as inactive or inconclusive.

Experiment [1] in a line: qHTS RealTime-Glo MT Cell Viability Assay in HEK293 cells - 0 hour (AID 1224880). Also: top concentration of the series differs between compounds; nearly all actives have a fitted effect of over 45% in size. A digest of the protocol:
(§1)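 qHTS format; HEK293 cells with NanoLuc/prosubstrate reagent, 37 C/5% CO2 for 5 h pre-dosing; compounds 23 nL in DMSO; luminescence at each time point reflects viable cells.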
(In general: In qHTS, concentration-response curves come from the screen itself.)

A short description of experiment [2]: A CellTox Green Cytotoxicity Assay to monitor cytotoxicity in HEK293 cells - 32 hour (AID 1224881). Also: nearly all actives have a fitted effect of over 40% in size. The essentials: (§2)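 Each value comes from one timepoint of a single continuous run in which HEK293 cells with CellTox Green were exposed to compound for up to 40 h at 37 C, dye fluorescence rising with cell death.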
Experiment [3] is described as follows: A CellTox Green Cytotoxicity Assay to monitor cytotoxicity in HepG2 cells - 0 hour (AID 1224882). Also: nearly all actives have a fitted effect of over 35% in size. The essentials:
(§3)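 Continuous culture of HepG2 cells with a membrane-impermeant DNA dye; rising fluorescence marks dead cells. Compound exposure lasted up to 40 h at 37 C, with reads every 8 h from 0 h.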

A short description of experiment [4]: A CellTox Green Cytotoxicity Assay to monitor cytotoxicity in HEK293 cells - 8 hour (AID 1224884). Also: nearly all actives have a fitted effect of over 35% in size. A digest of the protocol:
as §2

The nature of experiment [5]: qHTS RealTime-Glo MT Cell Viability Assay in HepG2 cells - 16 hour (AID 1224885). Also: nearly all actives have a fitted effect of over 50% in size. A digest of the protocol:
(§4)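 Viability was tracked continuously by NanoLuc luminescence from prosubstrate reduced by living HepG2 cells, at successive time points over 40 h of compound exposure. Cells with reagent were preincubated 5 h at 37 °C before compound addition.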

A short description of experiment [6]: qHTS RealTime-Glo MT Cell Viability Assay in HEK293 cells - 24 hour (AID 1224886). Also: nearly all actives have a fitted effect of over 50% in size. Also: potency is read from the fitted curve at half-maximal effect. As to activity change, negative = cytotoxicity: top concentration of the series differs between compounds. A digest of the protocol:
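Viability tracked continuously by luminescence as live cells reduce a prosubstrate for NanoLuc; HEK293 cells preincubated 5 h, compound-treated at 37 C, and read at 0, 8, 16, 24, 32 and 40 h.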

Experiment [7] is described as follows: qHTS RealTime-Glo MT Cell Viability Assay in HEK293 cells - 8 hour (AID 1224887). Also: nearly all actives have a fitted effect of over 50% in size. Also: potency is read from the fitted curve at half-maximal effect. As to activity change, negative = cytotoxicity: top concentration of the series differs between compounds. The essentials: as §1
Experiment [8] in a line: A CellTox Green Cytotoxicity Assay to monitor cytotoxicity in HEK293 cells - 16 hour (AID 1224888). Also: nearly all actives have a fitted effect of over 35% in size. A digest of the protocol:
as §2

A short description of experiment [9]: qHTS RealTime-Glo MT Cell Viability Assay in HepG2 cells - 0 hour (AID 1224889). Also: nearly all actives have a fitted effect of over 50% in size. The essentials: as §4
Experiment [10] is described as follows: A CellTox Green Cytotoxicity Assay to monitor cytotoxicity in HepG2 cells - 32 hour (AID 1224883). Also: nearly all actives have a fitted effect of over 50% in size. The essentials: as §3
% is scaled to controls: 0 for no effect and ±100 for the full control effect.

In the case of `C=CCCC=C`, the call in [1] and in experiment [5] was inactive. The Potency entry in experiment [2], in experiment [3], in experiment [4], in [6], in experiment [7] and in experiment [8] was “inactive” throughout. Besides, the Potency result in experiment [9] is “inactive”.

As to `Nc1ccc(Oc2ccc(N)c(N)c2)cc1`, the call in [1] was inactive. Also, the Potency result in experiment [2], in [3] and in experiment [8] was “inactive” in each case.

Turning to `CN(C)C(=O)NC1(c2ccccc2)CCN(CCC[C@]2(c3ccc(Cl)c(Cl)c3)CCCN(C(=O)c3ccccc3)C2)CC1`, the activity change, negative = cytotoxicity is 0.507% [at 15.8 µM] in [1], -28.2% [at 15.8 µM] in [7] and -2.18% [at 15.8 µM] in [9]. The cytotoxicity increase is 19.1% [at 15.8 µM] in experiment [2] and -1.4% [at 15.8 µM] in [4]. Further, in experiment [3], the cytotoxicity was -1.48% [at 15.8 µM]. Besides, the activity change, negative = cytotoxic in [5] is -10.4% [at 15.8 µM]. The activity change in experiment [8] is -0.407% [at 15.8 µM, hits give high values].

For `CCCCc1ccc2nc(NC(=O)OC)[nH]c2c1`, the outcome in experiment [1] and in experiment [5] was inactive. In addition, the Potency entry in experiment [2], in experiment [3], in [4], in experiment [6], in [8] and in [9] was “inactive” each time.

Regarding `CN1[C@@H]2CC[C@H]1CC(OC(=O)c1c[nH]c3ccccc13)C2` (stereo partly drawn), the molecule was classed as inactive in experiment [1] and in [5]. Besides, the Potency result in experiment [2], in [10], in experiment [4], in [6], in experiment [7] and in experiment [9] was “inactive” each time.

Regarding `N#CSCC(=O)O`, the outcome in experiment [1] and in experiment [5] was inactive. For the same molecule, the Potency entry in [2], in experiment [3], in experiment [6], in [8] and in experiment [9] was “inactive” throughout.

Consider `CCOC(=O)CS`, for which the result in [1] and in experiment [5] was inactive. The Potency entry in experiment [2], in [3], in experiment [4], in experiment [6], in [8] and in [9] was “inactive” each time.

Turning to `CN1CCN(N)CC1`, the call in experiment [1] and in experiment [5] was inactive. In addition, the Potency entry in experiment [2], in experiment [3], in experiment [6], in [7], in experiment [8] and in experiment [9] was “inactive” in each case.

Regarding `CCN(CC)CCOc1ccc(Cc2ccccc2)cc1`, the molecule was called inactive in [1] and in experiment [5]. The Potency result in [2], in experiment [3], in [4], in experiment [7], in [8] and in experiment [9] was “inactive” each time.

For `Cc1cccc(C)c1NC(=O)CN1CCCCCC1`, the result in experiment [1] and in experiment [5] was inactive. Moreover, the Potency entry in [2], in [10], in experiment [4], in [6], in [8] and in [9] was “inactive” in each case.

Take `CCCN(CCC)C(=O)C(CCC(=O)O)NC(=O)c1ccccc1` (stereo not drawn): the result in experiment [1] and in experiment [5] was inactive. Also, the Potency entry in experiment [2], in experiment [10], in [6], in experiment [7], in [8] and in [9] was “inactive” each time.

As to `CCCCCCCCCCCCCCCCOP(=O)([O-])OCC[N+](C)(C)C`, the molecule was called inactive in [1] and in [5]. Further, the Potency entry in [2], in experiment [6], in experiment [7], in [8] and in experiment [9] was “inactive” in each case.

Regarding `CCCCCCCCCC/C=C/C#N`, the result in experiment [1] and in [5] was inactive. In addition, the Potency result in experiment [2], in [6], in [7], in experiment [8] and in experiment [9] was “inactive” in each case.

As for `CC(C)(CO)[C@@H](O)C(=O)NCCC(=O)O`, the call in [1] and in [5] was inactive. The Potency result in experiment [2], in experiment [4], in experiment [6], in [7], in experiment [8] and in experiment [9] was “inactive” each time.

Take `CCCC(CCC)(C(=O)OCC)C(=O)OCC`: the molecule was classed as inactive in experiment [1] and in experiment [5]. Also, the Potency entry in experiment [3], in [10], in experiment [4], in experiment [6], in [7] and in experiment [8] was “inactive” throughout. Moreover, the Potency entry in experiment [9] was “inactive”.

With `CCc1cc2cc(OC)c(OC)cc2c(Cc2ccccc2)n1`, the result in experiment [1] and in experiment [5] was inactive. Besides, the Potency entry in [2], in experiment [4], in experiment [8] and in experiment [9] was “inactive” each time. Also, the Potency in [6] and in experiment [7] was 16.9 µM (active) throughout.

In the case of `NC(=O)Cc1cccc(C(=O)c2ccccc2)c1N`, the molecule was classed as inactive in experiment [1] and in experiment [5]. Further, the Potency result in experiment [2], in experiment [10], in experiment [4], in experiment [7], in experiment [8] and in [9] was “inactive” in each case.

As for `O=C1C=CC(=O)O1`, the molecule was called inactive in experiment [1] and in experiment [5]. Also, the Potency result in experiment [3], in experiment [10], in experiment [4], in experiment [6], in experiment [7] and in [8] was “inactive” in each case. Further, the Potency entry in experiment [9] was “inactive”.

With `COc1cc(N)c(Cl)cc1C(=O)NC1CCN(Cc2ccccc2)CC1`, the outcome in experiment [1] and in [5] was inactive. Further, the Potency result in [2], in experiment [4], in experiment [8] and in experiment [9] was “inactive” in each case. In addition, the Potency in experiment [6] is 19 µM (active).

As for `COc1cc(Cl)ccc1Cl`, the result in experiment [1] and in [5] was inactive. Further, the Potency entry in experiment [3], in experiment [10], in [4], in [6], in experiment [7] and in experiment [8] was “inactive” each time. Further, the Potency result in experiment [9] was “inactive”.

For `COC(=O)N[C@H](C(=O)N[C@@H](Cc1ccccc1)[C@@H](O)CN(Cc1ccc(-c2ccccn2)cc1)NC(=O)[C@@H](NC(=O)OC)C(C)(C)C)C(C)(C)C`, the call in [1] and in experiment [5] was inactive. The Potency entry in experiment [2], in [4], in experiment [6], in experiment [7] and in experiment [8] was “inactive” in each case.

Take `Cc1cc(NS(=O)(=O)c2ccc(N)cc2)nc(C)n1`: the call in [1] and in experiment [5] was inactive. Besides, the Potency entry in experiment [2], in experiment [4], in experiment [6], in experiment [7], in experiment [8] and in experiment [9] was “inactive” in each case.

With `CC(C)(C)c1cccc(O)c1`, the molecule was classed as inactive in experiment [1] and in experiment [5]. Moreover, the Potency result in experiment [2], in experiment [4], in [6], in [7], in [8] and in experiment [9] was “inactive” each time.

`CCC(=O)c1ccc2c(c1)N(CCCN(C)C)c1ccccc1S2`: the outcome in [1] and in experiment [5] was inactive. The Potency entry in experiment [2], in [4] and in experiment [8] was “inactive” in each case. Besides, the results for the Potency in experiment [6] and in experiment [7] were 10.7 µM (active) and 9.52 µM (active), respectively.

Turning to `COc1ccccc1OCC(O)COC(N)=O` (stereo not drawn), the molecule was called inactive in [1] and in experiment [5]. The Potency result in experiment [3], in experiment [10], in experiment [4], in [6], in [7] and in experiment [8] was “inactive” throughout. Further, the Potency result in [9] is “inactive”.

With `COc1ccc(S(=O)(=O)Nc2nnc(CC(C)C)s2)cc1`, the call in experiment [1] and in [5] was inactive. The Potency result in experiment [3], in experiment [10], in experiment [4], in experiment [6], in experiment [8] and in experiment [9] was “inactive” in each case.
